Measurements from ChEMBL document CHEMBL4513216, “Probing the Open Global Health Chemical Diversity Library for Multistage-Active Starting Points for Next-Generation Antimalarials” (ACS Infect Dis, 2020).
Among all 69,000 compounds or so, about 8,600 (12%) showed an effect of 50% or more. What follows is part of a selection rich in strong results, with near analogues and random picks from the rest.

These molecules were tested on Plasmodium berghei (assay: Screen against P. berghei liver stage (PbLuc), transformed with Luciferase, at 10uM). Conditions: tested at 10 uM.
Type: functional, HepG2

Row | SMILES | INHIBITION [%]
1 | Nc1cc(C(=O)NCC2CCN(CCc3ccccc3)C2)ccn1 (stereo not drawn) | 37.2
2 | Cc1noc(C)c1CN1CCC2(CC1)NC(=O)CC2c1ccccc1 (stereo not drawn) | 65.7
3 | O=S(=O)(CCNC1CCc2ncnn2C1)c1ccc(Cl)cc1 (stereo not drawn) | 21.5
4 | N#Cc1c(CN2CCCC2Cn2cncn2)cn2ccccc12 (stereo not drawn) | -36
5 | CCCN1CCC2(C1)c1ccccc1S(=O)(=O)N2Cc1ccccc1 (stereo not drawn) | 68.4
6 | Cc1nccn1CCCn1cncc1-c1ccc2c(c1)CCCN2C | 41.5
7 | CCOCc1nn(CC2CC2)c2c1CN(Cc1ccco1)CC2 | 12.4
8 | NCC1[C@H]2CN(Cc3ccccc3)C[C@@H]12 (stereo partly drawn) | 5.73
9 | CCc1nnc2n1CCN(C(=O)c1cc(C)n(-c3ccccc3)c1C)C2 | 5.9
10 | CC(=O)NCCCNC(=O)N(C)C(C)Cc1ccc(Cl)cc1 (stereo not drawn) | -6.99
11 | Cn1ccnc1CN1CCOC(C)(C(=O)N2CCOCC2)C1 (stereo not drawn) | 35.2
12 | Cc1ccc(CN(C)C(=O)CN2CCCC(Cn3cncn3)C2)cc1 (stereo not drawn) | 51.1
13 | Cc1cc(S(=O)(=O)N2CCCc3ccc(F)cc32)sc1C(=O)O | 26.8
14 | CCSc1cc(C(=O)NCc2ccc(C(=O)NC)cc2)ccn1 | 76.5
15 | O=C(Cc1cccc(Cl)c1)N[C@@H]1CCNC[C@H]1O | 0.547
16 | CCC1CN(CC(=O)N2CCN(C(C)=O)CC2)CCN1CCOC (stereo not drawn) | 4.52
17 | O=C1CCCCCN1CCc1nc(-c2cccnn2)no1 | 9.04
18 | CCC(C#N)NC(=O)c1sccc1OC (stereo not drawn) | 26.4
19 | CC(=O)N1CCC(NC(=O)N2CCN(c3cnccn3)CC2)CC1 | 48.2
20 | Cc1cc(C)n(C2CCCN(C(=O)c3ccc(N(C)C)nn3)C2)n1 (stereo not drawn) | 13.2
21 | CSc1cccc(CN(C)C(=O)Cn2ncc(N(C)C)cc2=O)c1 | 4.64
22 | CCn1cc(S(=O)(=O)N2CCN(C(=O)c3cc(Br)cs3)CC2)c(C)n1 | 38.3

Row | SMILES | INHIBITION [%]
23 | Cc1cn2c(n1)C(CNCc1cnn3ccccc13)CCC2 (stereo not drawn) | 50.1
24 | CS(=O)(=O)CCNC1CCCN(Cc2noc(C3CC3)n2)C1 (stereo not drawn) | 40.4
25 | CCc1nc(N2CCCC(CCCOC)C2)c2cnn(C)c2n1 (stereo not drawn) | 49.4
26 | COc1cccc(OC)c1CNC(Cc1ccsc1)c1ccc(C)cn1 (stereo not drawn) | 84.2
27 | CC(C)OC(=O)N1C[C@@H]2CC[C@H]1CN(C(=O)c1ccccc1)C2 | -63.6
28 | N#Cc1cnc(NCc2ccc(C(=O)NC3CC3)cc2)c(Cl)c1 | -32.9
29 | CNC(=O)c1ccc(C2CN(C(=O)c3scnc3C)CCO2)nc1 (stereo not drawn) | -5.71
30 | CCc1nnsc1C(=O)N1CCN(CC(O)CC)CC1 (stereo not drawn) | 17.8
31 | Cc1ccc(NC2CCN(C(=O)CCNc3ncccn3)CC2)nn1 | -24.2
32 | CC(C)n1nc(Cn2cccn2)c2c1CN(C1CCOC1)C2 (stereo not drawn) | -12.1
33 | Cn1ccnc1CN1CCCC(CCc2ccc(F)c(F)c2)C1 (stereo not drawn) | 37.7
34 | O=C1NCC2CN(Cc3ccccc3OCc3ccccn3)CCN12 (stereo not drawn) | 50.3
35 | CC(C)c1nc(COc2cccc3c2NC(=O)CO3)cs1 | 79.1
36 | Cn1cccc1C(=O)N1CCN(Cc2cccnc2)c2ncccc2C1 | 10.5
37 | CCC(CC)c1cc(CNC(=O)N2CCCC(C(=O)NC)C2)on1 (stereo not drawn) | 64.6
38 | Cc1cccc(N2CCN(C(=O)CCc3c(C)noc3Cl)CC2)c1 | 45.7
39 | COCCN(Cc1ccccn1)Cc1sccc1C | 15.2
40 | CCNc1cc2c(nn1)CCN(C(=O)CCc1c(C)noc1C)C2 | 1.78
41 | CCc1cnc(N2CC3(CCN(Cc4ccsc4)C3)C2)nc1 | 7.39
42 | Cn1cc(C(=O)N2CCN(Cc3cscn3)CC2)ccc1=O | -8.22
43 | c1ncn(CC2CCCN(Cc3csc(-c4ccsc4)n3)C2)n1 (stereo not drawn) | -12.2
44 | CCOC(=O)c1cnn(-c2cc(Oc3ccccc3)ncn2)c1N | -10.9

Row | SMILES | INHIBITION [%]
45 | CC(=O)NCc1noc2c1CN(Cc1cccs1)CC2 | 6.83
46 | CCCc1cc(N2CCC(NCC3(O)CCCCC3)CC2)nc(C)n1 | 6.69
47 | O=C(NCCNC1CCCCC1)c1cccs1 | -2.11
48 | Cc1ccccc1CN(CCN(C)C)Cc1ccc(S(C)(=O)=O)cc1 | 40.4
49 | O=S(=O)(NCC1(c2cccs2)CCCC1)c1cccnc1 | -43.5
50 | Cc1nn(C)cc1-c1cc(C(F)F)nc2sc(C(N)=O)c(N)c12 | 1.86
51 | Cc1ccc(Oc2ncccc2C(=O)N(C)CC2OCCO2)c(C)c1 | -17.2
52 | CS(=O)(=O)N1CCC2(CC1)NCCn1c(-c3ccccc3)cnc12 | -0.554
53 | COc1cc(N2CCC3(CCN(Cc4csc(C)n4)C3)CC2)ncn1 | 55.7
54 | CC(C)Cc1noc(CN2CCOCC2)n1 | 1.48
55 | c1cnnc(N2CCCC2CNc2cnc3ccccc3n2)c1 (stereo not drawn) | 7.08
56 | COc1ncccc1CN1CCC2(CC1)CN(c1ccccn1)CCO2 | 41.8
57 | CCOCC1CN(C(=O)C2CCOCC2)Cc2cnn(C)c21 (stereo not drawn) | 59.9
58 | COc1cc(NC2CCN(C3CCS(=O)(=O)CC3)CC2)ncn1 | -15
59 | CNc1nc(C2CCCCN2C(=O)COC)nc2c1CN(C)CC2 (stereo not drawn) | 38.2
60 | Nc1nc(Cn2ccnc2-c2cc(CN3CCCC3)cs2)cs1 | 42.1
61 | Cn1c(NCc2ccc(C(N)=O)cc2)nc2cc(Cl)ccc21 | 10.7
62 | O=C([C@H]1CCCO1)N1CCCC2(COCCN(c3ccccc3)C2)C1 (stereo partly drawn) | 66.3
63 | CC(=O)N(Cc1ncc(C)o1)C1CCN(Cc2sc(C)nc2C)C1 (stereo not drawn) | -2.19
64 | O=S(=O)(NCc1ccnc(-n2ccnc2)c1)c1cncc(F)c1 | 2.93
65 | Cc1ccccc1C(=O)N1CCC2(CCCN2CCN(C)C)CC1 | -35.6
66 | Cc1nn(C)c(C)c1OCC(=O)NCC(O)c1ccco1 (stereo not drawn) | 40.6

Row | SMILES | INHIBITION [%]
67 | CN(CCc1ccncc1)C(=O)C1CSCN1C(=O)CC(C)(C)C (stereo not drawn) | -23.8
68 | COc1c(C2CCCN2CC(=O)NCc2ccccn2)c(C)nn1C (stereo not drawn) | 19.6
69 | Cn1ccnc1CN1CCc2c(COCC3CC3)nn(C)c2C1 | 38.5
70 | Cc1ccc(OCCCNC(=O)CN(C)c2ccc(C#N)cn2)cc1 | 49.3
71 | CCS(=O)(=O)N1CCC2(CC1)CC(COC)N(c1ncccn1)C2 (stereo not drawn) | 65.6
72 | CC(CNC1CCN(c2ccccn2)CC1)Oc1ccc(F)cc1 (stereo not drawn) | 65.4
73 | O=C(c1ccccc1O)N1CCN(C(=O)C2CCC2)CC1 | -14.3
74 | CCc1cc(C(=O)N2CCCC(Cc3ccc(NC)nn3)C2)on1 (stereo not drawn) | 60.4
75 | O=C(CCC1CCCC1)N1C[C@@H]2CC[C@H]1CN(Cc1ccncc1)C2 | 27.6
76 | CCc1ncc(C(=O)NCCNc2ccncc2)s1 | 23.4
77 | Cc1csc(C2CCCN(C(=O)c3cccc4c3OCO4)C2)n1 (stereo not drawn) | 27.6
78 | CC(C)Cc1cc(C(=O)NC(C)(C)CN2CCCCCC2)on1 | 58.7
79 | O=C(CC[C@@H]1CCCN2CCCC[C@H]12)N1CCC(c2nnc[nH]2)CC1 | -9.8
80 | COCC(=O)N[C@@H]1CN(Cc2c[nH]nc2-c2cccs2)C[C@H]1O | 6.54
81 | O=C1OCCN1CCNC(=O)C1(N2CCCCC2)Cc2ccccc2C1 | 6.54
82 | Cc1ccc(C2CSCCN2C(=O)c2ccncc2)cc1 (stereo not drawn) | -2.39
83 | CN(C)S(=O)(=O)N1CCCC(c2ccncn2)C1 (stereo not drawn) | 25.6
84 | CS(=O)(=O)N1C[C@H]2CCC[C@@]2(COc2ccccn2)C1 | 33
85 | Cc1ccccc1N1CCN(C(=O)c2cscn2)C(C)C1 (stereo not drawn) | 10.3
86 | CCO[C@H]1CO[C@@]2(CCN(Cc3ccc4c(c3)OCO4)C2)C1 | -20.8
87 | COc1cc(N(C)Cc2noc(CC(C)C)n2)ncn1 | 43
88 | COCCC(=O)N1CCN(CC2CC2)c2ncccc2C1 | 55.7

Row | SMILES | INHIBITION [%]
89 | CC1N(CC2CC2)C(=O)COC12CCN(C(=O)c1ccno1)CC2 (stereo not drawn) | 11.3
90 | C[C@@H]1CN(Cc2cccc(F)c2)C[C@]12CCN(Cc1cccnc1)C2=O | -13.4
91 | O[C@H]1[C@H](NCCc2cnccn2)c2ccccc2C12CCNCC2 | 57.8
92 | CC(C)c1noc(CCCC(=O)NCC2CCS(=O)(=O)C2)n1 (stereo not drawn) | 21.6
93 | COc1coc(CN2CCCC3(CCC(=O)N(C4CC4)C3)C2)cc1=O (stereo not drawn) | 53.6
94 | CCOc1ccc(Br)cc1C1CCCCN1 (stereo not drawn) | 18.4
95 | COc1ccc(CN2CC[C@@H]3CN(S(C)(=O)=O)CCO[C@@H]3C2)cc1 | -0.804
96 | N#Cc1ccc(SCCC(=O)NC(N)=O)cc1 | -33.4
97 | O=C(c1ccco1)N1C[C@H]2CCCN(Cc3ccoc3)[C@H]2C1 | 44.3
98 | Cc1ccc(-c2noc([C@@H]3Cc4nc[nH]c4CN3)n2)cc1 | 36.2
99 | Cc1ccnn1CC(=O)N1CCN(C2CCc3ccccc3C2)CC1 (stereo not drawn) | 10.7
100 | CN1CCCC(c2ccc(N3CCOCC3)cn2)C1 (stereo not drawn) | -2.48
101 | Cc1ccnc(NCc2cccc(OCCN3CCOCC3)c2)n1 | -21.1
102 | NC(=O)c1csc(C(=O)N2CCCCC2Cn2cccn2)c1 (stereo not drawn) | 17.8
103 | CC(c1nc(-c2ccccc2)no1)N1CCc2c(ncn2C2CC2)C1 (stereo not drawn) | 78.3
104 | CN(C)Cc1ccnc(C2CCCN2Cc2cc[nH]n2)n1 (stereo not drawn) | 29.6
105 | O=C(COCc1ccccc1Cl)N1CCN(c2cnccn2)CC1 | -9.51
106 | CNC(=O)C(C)(C)N(C)C(=O)c1cc(COc2ccccc2OC)[nH]n1 | -4.23
107 | CC(C)(C)c1nc(CN2CCCC2c2nnc3ccccn23)no1 (stereo not drawn) | 57.2
108 | O=S(=O)(c1ccccc1)N1C2CCC(O)(CC2)C1CN1CCOCC1 (stereo not drawn) | 23.7
